GSIS activator: GLuc luminescence reporter in INS-1E cells, primary screen for activators of glucose-dependent secretion of insulin | INS-1E GLuc reporter insulin secretion, 2-3 h | activation, % at 16.6 µM | 370,000 tested, 0.61% active;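 active means lowest replicate activation of at least 40%, so every replicate reaches that level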;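 further: 0% = median of neutral control wells and 100% = median of IBMX positive control wells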
CFTR F508del cor: correctors of CFTR F508del function in bronchial epithelial cells. CFBE cells, YFP halide quenching; stimulated with forskolin plus potentiator P3; % fluorescence drop versus neutral controls. activity (quench increase), % at 7.58 µM. 350,000 tested, 0.36% active. AID 720511;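 active means mean added fluorescence quench of at least 8% versus neutral control, with both replicates also reaching 8%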;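 further: cells transiently co-express mutant CFTR-F508del with the halide-sensitive YFP; corrector assay measuring rescue of mutant channel to the surface after 24 h compound exposure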
MITF act: activators of MITF-driven TRPM1 promoter activity in SK-MEL-5 cells. 300,000 tested, 0.75% active. activation, % at 12.5 µM. AID 588334. SK-MEL-5 TRPM1-promoter luciferase, 24 h; % of positive control, neutral wells = 0;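 active means mean activation of at least 80% with every replicate also reaching 80%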;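 further: 0% = neutral control wells and 100% = parthenolide positive control wells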
Wnt act: activators of Wnt/beta-catenin signaling. activation, % at 9.35 µM. Wnt/beta-catenin reporter cell assay, activator, plate reader. AID 743398. 300,000 tested, 1.2% active; in the data active means activation above about 30%, passing the limit was not always enough;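 further: 0% = neutral control wells and 100% = positive control wells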
Env fusion inh: inhibitors of HIV Env-mediated cell fusion; HeLa-JRFL Env/CEM21 cell fusion, luciferase; inhibition, % at 12.3 µM; 360,000 tested, 1.1% active; AID 651610;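 active means mean replicate inhibition score of at least 50 and every replicate individually at or above 50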;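 further: 0% = plate neutral controls and 100% = maraviroc near 300 nM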
* = called active by the depositor; [ ] = dose if it differs, or a comment. A selection: hits, their analogues and other compounds. The true share with any hit is near 2.7%.

For Nc1[nH]n(-c2ccccc2)c(=O)c1N=Nc1ccc2c(c1)OCO2 the results were CFTR F508del cor 0, MITF act 77, Wnt act 58* and Env fusion inh -78.
C[C@@H](NC(=O)C[C@@H]1CC[C@@H](NS(=O)(=O)c2cccc(F)c2)[C@@H](CO)O1)c1ccccc1 was read as GSIS activator 1 and CFTR F508del cor 0.
For CCCn1cnc2cc(NC(=O)c3cccs3)ccc21 the results were GSIS activator -9, CFTR F508del cor -4, MITF act 94*, Wnt act 32* and Env fusion inh -22.
Screening COc1ccc(NC(=O)CN(C)C(=O)CNC(=O)c2sc3ccccc3c2Cl)cc1 returned GSIS activator -34, CFTR F508del cor 3, MITF act 93*, Wnt act 2 and Env fusion inh -52.
`CCN(CC)c1ncnc2scc(C3COc4ccccc4O3)c12` (stereo not given) gave Wnt act -1 and Env fusion inh 28.
Screening COc1ccc2c3c([nH]c2c1)[C@H](CO)N(CC1CC1)CC31CN(C(=O)c2ccccc2)C1 returned GSIS activator 8 and CFTR F508del cor 2.
For O=C(CCSc1ccccc1)Nc1nccs1 the results were GSIS activator 16, MITF act -5 and Env fusion inh -52.
O=C(CCOc1ccccc1)Nc1ccccc1[N+](=O)[O-] was read as GSIS activator -2, MITF act 7, Wnt act 2 and Env fusion inh 16.
COc1ccccc1OCCOc1ccc(/C=C2/C(=N)N3OC(C)=CC3=NC2=O)cc1OC was read as GSIS activator 287* and Env fusion inh -47.
COCC(=O)N1C[C@H](C)[C@@H](OC)CN(C)C(=O)c2cc(NC(=O)c3cnccn3)ccc2OC[C@@H]1C was read as GSIS activator 23 and CFTR F508del cor 3.
Screening Cc1nc(-c2ccccc2)nc2[nH]c(C(C)C)cc(=O)c12 returned GSIS activator 3, MITF act 5, Wnt act 68* and Env fusion inh 0.
`Cc1ccc(-c2nnc(-c3ccccc3)o2)cc1Br` gave GSIS activator 4, MITF act 34, Wnt act 35* and Env fusion inh -161.
Clc1ccc(OCCOCCNCc2ccccc2)cc1Cl was read as GSIS activator -12, CFTR F508del cor -2, Wnt act 0 and Env fusion inh 55*.
For CC(C)NC(=O)C1(C)CN(S(C)(=O)=O)CC(=O)N1CCc1ccccc1F (stereo not given) the results were GSIS activator 22, CFTR F508del cor -1, Wnt act 1 and Env fusion inh -12.
For CN(C)CCCNC(=O)[C@H]1[C@H](CO)[C@H]2Cn3c(ccc(-c4cccc(F)c4)c3=O)[C@@H]1N2C the results were GSIS activator 1 and CFTR F508del cor 1.
For Clc1ccc(-c2ncc3ccccn23)cc1 the results were GSIS activator -2, CFTR F508del cor 2, MITF act 57, Wnt act 8 and Env fusion inh -27.
C[C@@H]1CCCCO[C@H](CN(C)Cc2ccncc2)[C@@H](C)CN([C@@H](C)CO)C(=O)c2cc(NS(C)(=O)=O)ccc2O1 was read as GSIS activator 5, CFTR F508del cor 0 and Env fusion inh 0[16.7 µM].
`CS(=O)(=O)N1C2CN(CC3CC3)CC1C2c1ccc(Br)cc1` (stereo not given) gave GSIS activator -9.
O=C(NCCOc1ccccc1F)c1ccc2c(=O)n3c(nc2c1)CCC3 was read as GSIS activator 45, CFTR F508del cor -6, MITF act 44, Wnt act 46* and Env fusion inh -35.
Screening CC(C)=CC(=O)Nc1ccc(Cl)cc1 returned GSIS activator -2, CFTR F508del cor 0, MITF act 89*, Wnt act 45* and Env fusion inh -40.
`O=C(Nc1ccc([N+](=O)[O-])cc1)C(=O)Nc1cccc(C(=O)O)c1` gave GSIS activator -11, CFTR F508del cor 4, MITF act -101, Wnt act -3 and Env fusion inh 115*.
COc1cccc(-c2nnc(-c3ccc4ccccc4c3)o2)c1 was read as GSIS activator 7, CFTR F508del cor -1, MITF act 56, Wnt act 51* and Env fusion inh -103.
Screening Cc1ccc(NC(=O)c2noc3c2CCc2ccccc2-3)cc1 returned Wnt act 42* and Env fusion inh -46.
For O=C/C=C/c1ccc(/C=C/c2ccccc2)cc1 the results were CFTR F508del cor -3 and Env fusion inh -99[16.7 µM].
CN(CCOc1ccc(Cl)cc1)C(=O)c1cccc(S(=O)(=O)N2CCN(c3ccccc3)CC2)c1 was read as GSIS activator -31, CFTR F508del cor 8.6*, MITF act -53 and Wnt act -5.
`CSc1nc2ccccc2n1CC(=O)Nc1ccccc1` gave MITF act 15.
Screening C[C@H](CO)N1C[C@H](C)[C@@H](CN(C)C(=O)C2CCCCC2)Oc2ncc(C#CC3CC3)cc2C1=O returned GSIS activator -10, CFTR F508del cor -3 and Env fusion inh 8[16.7 µM].
`O=C(O)c1ccccc1-c1ccccc1C(=O)Nc1ccc(-c2nc3cc(Cl)ccc3o2)cc1` gave GSIS activator -20, CFTR F508del cor 1, MITF act 0, Wnt act 35* and Env fusion inh -30.
For COc1ccc(C(=O)/C=C/c2ccccc2F)c(OC(=O)c2ccc([N+](=O)[O-])cc2)c1 the results were MITF act 10, Wnt act 35* and Env fusion inh -182.
For O=C(/C=C/c1ccc(Cl)cc1Cl)N1CCc2ccccc21 the results were GSIS activator 38, MITF act 65, Wnt act 48* and Env fusion inh -265.
Screening C=CCn1c(SCC(=O)Nc2sccc2C(N)=O)nc2sc(C)c(C)c2c1=O returned MITF act -7, Wnt act 2 and Env fusion inh 58*.
`C/C(=N\NS(=O)(=O)c1ccc([N+](=O)[O-])cc1)c1c[nH]c2ccccc12` gave GSIS activator -4, CFTR F508del cor 1, MITF act -7, Wnt act 1 and Env fusion inh -1.
Cn1c(SCc2ccccc2F)nnc1-c1ccccn1 was read as GSIS activator -1, CFTR F508del cor 0, MITF act 54, Wnt act 56* and Env fusion inh -19.
C[C@H](CO)N1C[C@H](C)[C@H](CN(C)Cc2ccccn2)Oc2ncc(C#Cc3cccc(F)c3)cc2C1=O was read as GSIS activator -1, CFTR F508del cor 5 and Env fusion inh 7[16.7 µM].
Cc1ccc(OCC(=O)Nc2ccccc2[N+](=O)[O-])c(Br)c1 was read as GSIS activator -2, CFTR F508del cor -2, MITF act 79, Wnt act 64* and Env fusion inh -103.
Screening C[C@@H]1CN([C@@H](C)CO)C(=O)c2cc(-c3cccnc3)cnc2O[C@@H]1CN(C)C(=O)C1CCOCC1 returned GSIS activator 11, CFTR F508del cor -3 and Env fusion inh -9[16.7 µM].
`C[C@H]1CN([C@@H](C)CO)S(=O)(=O)c2ccc(-c3ccc(C(=O)N(C)C)cc3)cc2O[C@H]1CN(C)C(=O)C1CCC1` gave GSIS activator 2 and CFTR F508del cor 0.

Bioassay records (PubChem)
